Here are results for six compounds from PubChem BioAssay (NCI).

The structures appear in SMILES notation. This is part of a sample that, as a whole, favours compounds with a hit. Of some 83,000 tested, about 20% had one in any assay.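 Growth was measured after 48 h exposure to one concentration of compound in 96-well plates. Values under 10 count as active.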 Values without a mark were called inactive. The source made the active and inactive calls.

The assay relates to HL-60(TB) leukemia. Briefly: NCI-60 one-dose screen, 48 h (100 = growth as untreated, 0 = no growth, -100 = all killed). The conditions noted are these: 10 µM unless noted.
Turning to `Nc1n[nH]c2cc(F)c([C@@H]3Nc4c(F)cc5[nH]ncc5c4[C@H]4C5CCC(C5)[C@@H]34)cc12` (stereo partly specified), the growth was -30.1% (active). The result for `CC(C)(C)c1cc(/C=N/NC(=O)c2ccccc2NC(=O)c2cccs2)c(O)c(C(C)(C)C)c1` reads 14.1%; that for `Clc1cn2cc(-c3ccc(Cl)c(Cl)c3Cl)nc2s1`, 85.3%; that for `NC(=O)Nc1ccc2ncnc(Nc3ccc(Cl)cc3)c2c1`, 99.9%. For `Oc1c(CN2CCC(N3CCCCC3)CC2)cc(Cc2cc(CN3CCC(N4CCCCC4)CC3)c(O)c3ncccc23)c2cccnc12`, the growth is -6.31% (active).

In the case of `COc1cc2c(cc1OCCCN1CCN(c3ncnc4ccccc34)CC1)N=CC1CCCN1C2=O` (stereo unspecified), the growth is -53.2% (active).
